Source: PubChem BioAssay (EPA / NIEHS)
Values joined by “and” are separate entries in the source; they are usually repeats but may differ in a detail not shown here. Identical values can stand only once. Where a structure was tested more than once in an assay, its records may differ in their call. Active and inactive are the calls of the source. How the source made its calls: active means hit-call score of the fitted dose curve at least 0.9, where 1 is the maximum; inactive means score below 0.9.

Test: APR_HepG2_MitoMass_72hr: Apredica 72-hour HepG2 Assay for Mitochondrial Mass (AID 2282924);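 further: MitoTracker Red CMXRos stain intensity per cell imaged as mitochondrial mass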
Details: high-content imaging, actives raise or lower the signal
Method in brief: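 HepG2 cells dosed 72 hr at 0.39–200 uM (0.5% DMSO), in duplicate. MitoTracker Red CMXRos 250 nM loaded 30 min before formaldehyde fixation; high-content fluorescence imaging, bidirectional fit versus DMSO.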
For `CON(C)C(=O)Nc1ccc(Cl)c(Cl)c1`, the AC50 was 67 µM (active). For `N#Cc1nn(-c2c(Cl)cc(C(F)(F)F)cc2Cl)c(N)c1S(=O)C(F)(F)F` (stereo not given), the outcome was “inactive”. With `CCOC(=O)C(Cl)Cc1cc(-n2nc(C)n(C(F)F)c2=O)c(F)cc1Cl` (stereo not given) the outcome was “inactive”. With `N#Cc1cc(Br)c(O)c(Br)c1` the outcome was “inactive”. For `CCCC1COC(Cn2cncn2)(c2ccc(Cl)cc2Cl)O1` (stereo not given), the outcome was “inactive”. For `CC(Oc1ccc(Cl)cc1Cl)C(=O)O` (stereo not given), the outcome was “inactive”. With `CO/C=C(/C(=O)OC)c1ccccc1Oc1cc(Oc2ccccc2C#N)ncn1` the AC50 was 1.68 µM (active) and 3.44 µM (active) and the outcome was “inactive”. In the case of `OC(c1ccc(Cl)cc1)(c1cncnc1)c1ccccc1Cl` (stereo not given), the outcome is reported as “inactive”. With `COc1cnc(OC)n2nc(NS(=O)(=O)c3c(OCC(F)F)cccc3C(F)(F)F)nc12` the outcome was “inactive”. For `CCCN(CCC)c1c([N+](=O)[O-])cc(S(N)(=O)=O)cc1[N+](=O)[O-]`, the AC50 was 94.8 µM (active) and the outcome was “inactive”. With `COC(=O)c1ccccc1C(=O)OC` the outcome was “inactive”. With `COc1nc(C)nc(NC(=O)NS(=O)(=O)c2ccccc2Cl)n1` the outcome was “inactive”. With `COP(N)(=O)SC` (stereo not given) the outcome was “inactive”. In the case of `Cc1cc(Cl)ccc1OCC(=O)O`, the outcome is reported as “inactive”. With `C=CCC1=C(C)C(OC(=O)C2C(C=C(C)C)C2(C)C)CC1=O` (stereo not given) the AC50 was 66.4 µM (active) and the outcome was “inactive”. In the case of `CCCCNC(=O)OCC#CI`, the AC50 is reported as 5.54 µM (active) and the outcome is reported as “inactive”. In the case of `CN(C)C(=S)SSC(=S)N(C)C`, the outcome is reported as “inactive”. For `CCOc1cc(Oc2ccc(C(F)(F)F)cc2Cl)ccc1[N+](=O)[O-]`, the outcome was “inactive”. For `O=C(O)c1nc(Cl)ccc1Cl`, the outcome was “inactive”. For `CCOP(=S)(OCC)SCn1c(=O)oc2cc(Cl)ccc21`, the outcome was “inactive”. With `CCCCNC(=O)n1c(NC(=O)OC)nc2ccccc21` the AC50 was 13 µM (active). In the case of `COC(=O)C=C(C)OP(=O)(OC)OC`, the outcome is reported as “inactive”. For `Cc1ccc(-c2c(Cl)nc(C#N)n2S(=O)(=O)N(C)C)cc1`, the outcome was “inactive”. For `C#CCOS(=O)OC1CCCCC1Oc1ccc(C(C)(C)C)cc1` (stereo not given), the outcome was “inactive”. With `COc1nc(C)nc(NC(=O)NS(=O)(=O)c2ccccc2CCC(F)(F)F)n1` the outcome was “inactive”. For `CC1=C(C(=O)Nc2ccccc2)SCCO1`, the outcome was “inactive”.
